Bioassay records: PubChem, The Scripps Research Institute Molecular Screening Center
CHRM1 antagonist: human M1 muscarinic receptor antagonists, primary screen, CHO-K1 cells, Fluo-8 calcium fluorescence, 1536-well. Muscarinic acetylcholine receptor M1 (Homo sapiens), P11229. CHO-K1 hM1, ACh EC80 antagonist. inhibition, % at 3 µM. 360,000 compounds, 1.3% hits. AID 588852, 2011;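 active means percent inhibition above its own plate's cutoff, namely the mean of that plate's compound wells plus 3 SD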;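 further: peak over basal fluorescence ratio during 140 s after agonist addition; 0% = ACh EC80 plus DMSO and 100% = DMSO alone without agonist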
Target sequence (P11229 whole entry, looked up): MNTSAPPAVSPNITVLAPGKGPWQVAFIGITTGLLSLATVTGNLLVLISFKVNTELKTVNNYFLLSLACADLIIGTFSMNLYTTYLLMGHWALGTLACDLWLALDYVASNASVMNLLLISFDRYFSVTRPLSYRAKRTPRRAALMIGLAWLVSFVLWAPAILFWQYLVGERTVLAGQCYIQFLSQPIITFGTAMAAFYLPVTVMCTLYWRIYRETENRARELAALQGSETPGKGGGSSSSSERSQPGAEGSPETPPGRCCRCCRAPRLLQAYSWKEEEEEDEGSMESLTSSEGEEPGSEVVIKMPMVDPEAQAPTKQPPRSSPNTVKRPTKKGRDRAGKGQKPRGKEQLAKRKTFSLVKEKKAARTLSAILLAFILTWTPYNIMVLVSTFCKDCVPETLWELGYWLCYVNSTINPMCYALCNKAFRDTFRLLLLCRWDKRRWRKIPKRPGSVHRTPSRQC
CHO-K1 Ca ag: counter-screen for M1 agonists: effect in parental CHO-K1 cells; Fluo-8 calcium fluorescence; scaled to maximal ATP response, vehicle zero; activation, % at 3 µM; 360,000 compounds, 0.48% hits; AID 602248, 2012; in the data active means activation above about 15%;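 further: untransfected CHO-K1 host cells lacking M1 receptor as counterscreen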
CHRM1 agonist: human M1 muscarinic receptor agonists, primary screen, Fluo-8 calcium fluorescence, CHO-K1 cells, HTS | 360,000 compounds, 0.33% hits | Muscarinic acetylcholine receptor M1 (Homo sapiens), P11229 | CHO-K1 hM1, agonist mode; 0% DMSO, 100% acetylcholine EC100 | activation, % at 3 µM;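 active means activation above the run's mean compound activation plus 3 SD, cut at about 16% in these data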;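 further: peak over basal fluorescence ratio within a 140 s kinetic read after compound addition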
CHO-K1 Ca antag: counter-screen for M1 antagonists: effect in parental CHO-K1 cells; ATP-induced calcium, Fluo-8 fluorescence; 360,000 compounds, 0.6% hits; inhibition, % at 3 µM;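 active means inhibition above a per-plate cutoff, the plate's mean sample inhibition plus 3 SD, cut at about 24% in these data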;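 further: 0% = DMSO plus EC80 ATP and 100% = DMSO alone without ATP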
M1 PAM: human M1 muscarinic receptor positive allosteric modulators, primary screen, CHO-K1 cells, Fluo-8 calcium fluorescence, 1536-well; Muscarinic acetylcholine receptor M1 (Homo sapiens), P11229; CHO-K1 hM1, ACh EC20; 0% = ACh EC20, 100% = maximal ACh; activation, % at 3 µM; 360,000 compounds, 0.088% hits; AID 588819, 2011; in the data active means activation above about 19%, passing the limit was not always enough
M1 PAM parental: nonselective calcium activators in parental CHO-K1 cells, primary screen, counter-screen for M1 PAM project, cell-based, Fluo-8 calcium fluorescence, full deck, 1536-well | 360,000 compounds, 0.02% hits | activation, % at 3 µM | ATP EC20; 0% at ATP EC20, 100% at ATP max;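 active means activation above the run cutoff, the mean activation of all test compounds plus 3 SD, cut at about 40% in these data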;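 further: peak over basal fluorescence ratio in a 140 s read after ATP addition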
* = called active by the depositor. This is a sample that favours compounds with a hit; in the whole collection about 2.4% have one here.

SMILES	CHRM1 antagonist	CHO-K1 Ca ag	CHRM1 agonist	CHO-K1 Ca antag	M1 PAM	M1 PAM parental
CC(=O)Nc1ccc(NC(=O)Nc2cccc(Cl)c2)cc1	-12	2	-1	-6	10	7
COc1cc2cc(CN(Cc3cccnc3)C(=O)Nc3ccccc3)c(=O)[nH]c2cc1OC	-2	2	-3	-10	0	7
CC(C)Sc1ccc(C(=O)Nc2ccc(F)cc2F)cn1	-12	1	-10	-14	11	25
CC(/C=N/NC(=O)Cn1cnc2ccccc21)=C\c1ccccc1	-1	0	-5	27*	2	-9
CC1=C(C(=O)N(C)C)CC(CC(=O)NCCCCc2ccccc2)C(=O)N1Cc1ccccc1 (configuration not stated)	-15	0	35*	-4	-1	13
CCN1CCN(c2ccc(N3CCN(S(=O)(=O)c4ccc(C)c([N+](=O)[O-])c4)CC3)nn2)CC1	29*	-1	-7	3	-21	-10
COc1ccccc1N1CC(C(=O)OC(C)C(=O)N2CCCc3ccccc32)CC1=O (configuration not stated)	6	1	-1	2	0	1
O=C(NC(c1cccnc1)C(F)(F)F)c1cc(COc2ccc3c(c2)CCCC3)on1 (configuration not stated)	42*	7	2	27*	-9	-25
Cc1[nH]c2ccccc2c1/C=N\NC(=O)c1ccco1	-20	1	1	2	24*	6
COc1ccc(-c2nn(-c3ccccc3)cc2/C=N/NC(=O)c2ccc(Br)o2)cc1	44*	3	4	-9	-17	10
O=S(=O)(c1ccc(F)c(F)c1F)N1CCN(c2ncnc3sccc23)CC1	26	8	3	-6	-16	-4
C=CCn1c(SCC(=O)N2CCCC2)nc2cc(C(=O)NCC3CCCO3)ccc2c1=O (configuration not stated)	-4	1	-4	8	2	-4
O=C(CSc1cn(Cc2cccc(F)c2)c2ccccc12)NCc1ccc(F)cc1	31*	4	-5	5	-13	6
CC(C)(C)N(CC#CCC1(O)c2ccccc2-c2ccccc21)CCO	5	0	-14	-7	-20	16
CCOC(=O)C1(Cc2cccc(Cl)c2)CCCN(C(=O)CCC(=O)N(C)C)C1 (configuration not stated)	-3	1	-5	-5	6	19
CCOc1ccc(-c2nc(CSCC(=O)N3CCN(c4cccc(OC)c4)CC3)c(C)o2)cc1	35*	6	-2	15	-19	-4
Cc1cc(C)c(S(=O)(=O)Cc2ccccc2)c(=O)[nH]1	4	0	-1	25*	9	-16
CN(C)CCC#CC1(O)c2ccccc2-c2ccccc21	66*	1	-9	-1	-29	9
CCOC(=O)N1CCC(NC(=O)C2CCCN(S(=O)(=O)c3cccnc3)C2)CC1 (configuration not stated)	-8	0	-2	42*	3	-7
CC(=O)CSc1nc(C(F)(F)F)cc(=O)n1-c1ccccc1	1	0	-3	9	2	1
CC(C)CCOc1cccc(OCC(=O)Nc2ccncc2)c1	26	14	0	28*	-14	-15
Clc1cccc(CNc2ccn3nc(-c4cccs4)cc3n2)c1	-12	1	4	-7	12	21
COC(=O)C1=C[C@@H](C(=O)OC)[C@@H]2C3=C(C(=O)[C@@]2(C)NC(=O)c2ccccc2)[C@H](C)C(C(=O)OC)=C(C(=O)OC)[C@@H]3C1	27	0	-3	15	-15	-22
CC(=O)c1cccc(NC(=S)NC(=O)Cc2ccc(Cl)cc2)c1	-3	9	21*	-12	12	34
CCn1c(SCC(=O)Nc2ccc3[nH]c(=O)[nH]c3c2)nnc1-c1ccccc1	-1	0	-4	3	3	-14
SMILES	CHRM1 antagonist	CHO-K1 Ca ag	CHRM1 agonist	CHO-K1 Ca antag	M1 PAM	M1 PAM parental
CC1CN(CC(O)COC(c2ccc(Cl)cc2)c2ccc(Cl)cc2)CC(C)O1 (configuration not stated)	-2	0	-9	11	-6	3
Cc1cccc2sc(N(CCCN(C)C)C(=O)c3ccc(Cl)s3)nc12	51*	3	-3	-15	-18	20
CC1CCCCN1CCCNC(=O)C1CCN(c2nc3ccccc3o2)CC1 (configuration not stated)	78*	0	-10	-4	-28	15
N=c1c2c3c(sc2nc2n1CCCCC2)CCCCC3	92*	3	-4	-13	-21	8
O=C(c1cc2ccccc2o1)N1CCN(S(=O)(=O)c2c(F)cccc2F)CC1	7	1	-3	-5	0	7
FC(F)(F)c1cccc(N2CCN(C(=S)NC3CCCC3)CC2)c1	33*	3	-3	2	-12	3
CC1(c2ccc(OC(F)F)cc2)NC(=O)N(CC(=O)c2ccc3c(c2)OCO3)C1=O (configuration not stated)	1	36*	43*	0	-10	-16
CCCCN(C(C)=O)c1ccc2c(c1)C1CC2CCN1C(=O)OCc1ccccc1 (configuration not stated)	34*	2	-7	12	-14	-6
COc1ccc(-c2cc(C(=O)N3CCN(c4ccccn4)CC3)c3ccccc3n2)cc1	30*	5	0	1	-10	15
CCC1CCCCN1C/C=C/c1ccccc1[N+](=O)[O-] (configuration not stated)	89*	1	-8	-13	-20	19
COc1cccc(C(c2nnnn2C2CCCCC2)N2CCN(C/C=C/c3ccccc3)CC2)c1OC (configuration not stated)	12	-1	-6	9	-21	1
CN(Cc1ccccc1)C(=O)c1cccc(NC(=O)Cc2cccc([N+](=O)[O-])c2)c1	33*	9	-12	-10	-26	-5
CCN(CCc1ccccc1)c1ccc2c(c1)C1CC2CCN1C(=O)OCc1ccccc1 (configuration not stated)	-15	0	-2	-1	11	8
COc1cc(NC(=O)[C@@H](NC(=O)c2ccco2)C(C)C)c(OC)cc1NC(=O)c1ccccc1	-7	1	-5	-20	9	5
Cc1ccc(C(=O)c2c[nH]c(C(=O)NCCCN3CCOCC3)c2)cc1	12	0	-4	13	-6	7
COc1ccc(CN2CC(=O)N3[C@H]4c5cc(C)ccc5OC[C@@H]4[C@H](c4ccccc4)[C@]3(C)C2=O)cc1	-2	1	1	-8	3	12
